Measurements taken from the supplement of paper PMC4466140.

What was measured:
Experiment in all cases: SPOT peptide array binding signal intensity (averaged, normalized) (arbitrary units (background-subtracted, floor 0; scale differs between SH3 domains)); higher = stronger binding of the SH3 domain to the peptide
[1] = molecular target: AgAbp1
Description: (§1)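 GST-tagged SH3 domains from S. cerevisiae (Sc), A. gossypii (Ag), C. albicans (Ca) and S. pombe (Sp) were incubated at 10 ug/ml overnight at 4 C on cellulose SPOT membranes carrying 292 synthetic 15-mer peptides mined from the S. cerevisiae proteome (cysteines replaced by serines). Binding was detected with anti-GST antibody, HRP secondary and chemiluminescence, quantified with Genespotter, and reported as normalized spot intensities averaged over biological replicates.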

[2] = molecular target: AgBbc1
Description: as §1

[3] = molecular target: AgBem1-D1
Description: as §1

[4] = molecular target: AgBzz1-D1
Description: as §1

[5] = molecular target: AgBzz1-D2
Description: as §1

[6] = molecular target: AgCyk3
Description: as §1

[7] = molecular target: AgFus1
Description: as §1

[8] = molecular target: AgHof1
Description: as §1

[9] = molecular target: AgHse1
Description: as §1

[10] = molecular target: AgLsb1
Description: as §1

[11] = molecular target: AgLsb4
Description: as §1

[12] = molecular target: AgMyo5
Description: as §1

[13] = molecular target: AgNbp2
Description: as §1

[14] = molecular target: AgRvs167
Description: as §1

[15] = molecular target: AgSho1
Description: as §1

[16] = molecular target: AgSla1-D1-D2
Description: as §1

[17] = molecular target: AgSla1-D3
Description: as §1

[18] = molecular target: CaAbp1-D1
Description: as §1

[19] = molecular target: CaAbp1-D2
Description: as §1

[20] = molecular target: CaBbc1
Description: as §1

[21] = molecular target: CaBem1-D1
Description: as §1

[22] = molecular target: CaBzz1-D1
Description: as §1

[23] = molecular target: CaBzz1-D2
Description: as §1

[24] = molecular target: CaCyk3
Description: as §1

[25] = molecular target: CaFus1
Description: as §1

[26] = molecular target: CaHof1
Description: as §1

[27] = molecular target: CaHse1
Description: as §1

[28] = molecular target: CaLsb1
Description: as §1

[29] = molecular target: CaLsb4
Description: as §1

[30] = molecular target: CaMyo5
Description: as §1

[31] = molecular target: SpBzz1-D2
Description: as §1

[32] = molecular target: SpCyk3
Description: as §1

[33] = molecular target: SpHof1
Description: as §1

[34] = molecular target: SpHof1-2
Description: as §1

[35] = molecular target: SpHof1-3
Description: as §1

[36] = molecular target: SpHse1
Description: as §1

[37] = molecular target: SpLsb1
Description: as §1

[38] = molecular target: SpLsb4
Description: as §1

[39] = molecular target: SpMyo1
Description: as §1

[40] = molecular target: SpNbp2
Description: as §1

[41] = molecular target: SpPex13
Description: as §1

[42] = molecular target: SpRvs167
Description: as §1

[43] = molecular target: SpSla1-D1-D2
Description: as §1

[44] = molecular target: SpSla1-D3
Description: as §1

[45] = molecular target: CaNbp2
Description: as §1

[46] = molecular target: CaRvs167
Description: as §1

[47] = molecular target: CaRvs167-3
Description: as §1

[48] = molecular target: CaSho1
Description: as §1

[49] = molecular target: CaSla1-D1-D2
Description: as §1

[50] = molecular target: CaSla1-D3
Description: as §1

[51] = molecular target: ScAbp1
Description: as §1

[52] = molecular target: ScBbc1
Description: as §1

[53] = molecular target: ScBem1-D1
Description: as §1

[54] = molecular target: ScBzz1-D1
Description: as §1

[55] = molecular target: ScBzz1-D2
Description: as §1

[56] = molecular target: ScCyk3
Description: as §1

[57] = molecular target: ScFus1
Description: as §1

[58] = molecular target: ScHof1
Description: as §1

[59] = molecular target: ScHse1
Description: as §1

[60] = molecular target: ScLsb1
Description: as §1

[61] = molecular target: ScLsb2
Description: as §1

[62] = molecular target: ScLsb3
Description: as §1

[63] = molecular target: ScLsb4
Description: as §1

[64] = molecular target: ScMyo3
Description: as §1

[65] = molecular target: ScMyo5
Description: as §1

[66] = molecular target: ScNbp2
Description: as §1

[67] = molecular target: ScPex13
Description: as §1

[68] = molecular target: ScRvs167
Description: as §1

[69] = molecular target: ScSho1
Description: as §1

[70] = molecular target: ScSla1-D1-D2
Description: as §1

[71] = molecular target: ScSla1-D3
Description: as §1

[72] = molecular target: SpAbp1-D1
Description: as §1

[73] = molecular target: SpBbc1
Description: as §1

[74] = molecular target: SpBzz1-D1
Description: as §1

B1: unnamed (peptide)
chain: KLSRGRYGLPLSSRP
[1]
  SPOT peptide array binding signal intensity: 34
[2]
  SPOT peptide array binding signal intensity: 30
[3]
  SPOT peptide array binding signal intensity: 37
[4]
  SPOT peptide array binding signal intensity: 59
[5]
  SPOT peptide array binding signal intensity: 55.5
[6]
  SPOT peptide array binding signal intensity: 7.5
[7]
  SPOT peptide array binding signal intensity: 65
[8]
  SPOT peptide array binding signal intensity: 20.5
[9]
  SPOT peptide array binding signal intensity: 187
[10]
  SPOT peptide array binding signal intensity: 63
[11]
  SPOT peptide array binding signal intensity: 29
[12]
  SPOT peptide array binding signal intensity: ≤ 0
[13]
  SPOT peptide array binding signal intensity: 39
[14]
  SPOT peptide array binding signal intensity: 4.33
[15]
  SPOT peptide array binding signal intensity: 6
[16]
  SPOT peptide array binding signal intensity: 41
[17]
  SPOT peptide array binding signal intensity: 3.75
[18]
  SPOT peptide array binding signal intensity: 380
[19]
  SPOT peptide array binding signal intensity: 273
[20]
  SPOT peptide array binding signal intensity: 101
[21]
  SPOT peptide array binding signal intensity: 19
[22]
  SPOT peptide array binding signal intensity: 146
[23]
  SPOT peptide array binding signal intensity: 100
[24]
  SPOT peptide array binding signal intensity: 6.5
[25]
  SPOT peptide array binding signal intensity: 86
[26]
  SPOT peptide array binding signal intensity: 0.5
[27]
  SPOT peptide array binding signal intensity: 2
[28]
  SPOT peptide array binding signal intensity: 1.5
[29]
  SPOT peptide array binding signal intensity: 37
[30]
  SPOT peptide array binding signal intensity: 2

B2: unnamed (peptide)
chain: RRLRDKYKLPIVDAD
[31]
  SPOT peptide array binding signal intensity: 0.5
[32]
  SPOT peptide array binding signal intensity: 2.5
[33]
  SPOT peptide array binding signal intensity: 54.5
[34]
  SPOT peptide array binding signal intensity: 12
[35]
  SPOT peptide array binding signal intensity: 318
[36]
  SPOT peptide array binding signal intensity: 346
[37]
  SPOT peptide array binding signal intensity: 49.2
[38]
  SPOT peptide array binding signal intensity: 44
[39]
  SPOT peptide array binding signal intensity: 1.25
[40]
  SPOT peptide array binding signal intensity: 105
[41]
  SPOT peptide array binding signal intensity: 9
[42]
  SPOT peptide array binding signal intensity: 0.833
[43]
  SPOT peptide array binding signal intensity: 3
[44]
  SPOT peptide array binding signal intensity: 6

B3: unnamed (peptide)
chain: GLRRARYKFPGQQKI
[1]
  SPOT peptide array binding signal intensity: 36.5
[2]
  SPOT peptide array binding signal intensity: 30
[3]
  SPOT peptide array binding signal intensity: 75
[4]
  SPOT peptide array binding signal intensity: 22.5
[5]
  SPOT peptide array binding signal intensity: 26
[6]
  SPOT peptide array binding signal intensity: 3
[7]
  SPOT peptide array binding signal intensity: 230
[8]
  SPOT peptide array binding signal intensity: 24.5
[9]
  SPOT peptide array binding signal intensity: 283
[10]
  SPOT peptide array binding signal intensity: 17.2
[11]
  SPOT peptide array binding signal intensity: 32.5
[12]
  SPOT peptide array binding signal intensity: 2
[13]
  SPOT peptide array binding signal intensity: 55
[14]
  SPOT peptide array binding signal intensity: 5.67
[15]
  SPOT peptide array binding signal intensity: 22
[16]
  SPOT peptide array binding signal intensity: 228
[17]
  SPOT peptide array binding signal intensity: 3
[18]
  SPOT peptide array binding signal intensity: 388
[19]
  SPOT peptide array binding signal intensity: 257
[20]
  SPOT peptide array binding signal intensity: 91.5
[21]
  SPOT peptide array binding signal intensity: 11
[22]
  SPOT peptide array binding signal intensity: 74.5
[23]
  SPOT peptide array binding signal intensity: 69
[24]
  SPOT peptide array binding signal intensity: 20.5
[25]
  SPOT peptide array binding signal intensity: 254
[26]
  SPOT peptide array binding signal intensity: 1
[27]
  SPOT peptide array binding signal intensity: 11.5
[28]
  SPOT peptide array binding signal intensity: 0.5
[29]
  SPOT peptide array binding signal intensity: 13
[30]
  SPOT peptide array binding signal intensity: 2.5
[45]
  SPOT peptide array binding signal intensity: 140
[46]
  SPOT peptide array binding signal intensity: 15.2
[47]
  SPOT peptide array binding signal intensity: 105
[48]
  SPOT peptide array binding signal intensity: 254
[49]
  SPOT peptide array binding signal intensity: 75
[50]
  SPOT peptide array binding signal intensity: 3
[51]
  SPOT peptide array binding signal intensity: 36
[52]
  SPOT peptide array binding signal intensity: 19
[53]
  SPOT peptide array binding signal intensity: 24
[54]
  SPOT peptide array binding signal intensity: 19
[55]
  SPOT peptide array binding signal intensity: 22
[56]
  SPOT peptide array binding signal intensity: 107
[57]
  SPOT peptide array binding signal intensity: 244
[58]
  SPOT peptide array binding signal intensity: 1.5
[59]
  SPOT peptide array binding signal intensity: 854
[60]
  SPOT peptide array binding signal intensity: 8.25
[61]
  SPOT peptide array binding signal intensity: 5
[62]
  SPOT peptide array binding signal intensity: 63
[63]
  SPOT peptide array binding signal intensity: 13
[64]
  SPOT peptide array binding signal intensity: 2
[65]
  SPOT peptide array binding signal intensity: 4.5
[66]
  SPOT peptide array binding signal intensity: 167
[67]
  SPOT peptide array binding signal intensity: 8.5
[68]
  SPOT peptide array binding signal intensity: 31
[69]
  SPOT peptide array binding signal intensity: 296
[70]
  SPOT peptide array binding signal intensity: 294
[71]
  SPOT peptide array binding signal intensity: 5
[72]
  SPOT peptide array binding signal intensity: 196
[73]
  SPOT peptide array binding signal intensity: 2
[74]
  SPOT peptide array binding signal intensity: 145
[31]
  SPOT peptide array binding signal intensity: 0.5
[32]
  SPOT peptide array binding signal intensity: 6
[33]
  SPOT peptide array binding signal intensity: 180
[34]
  SPOT peptide array binding signal intensity: 5
[35]
  SPOT peptide array binding signal intensity: 199
[36]
  SPOT peptide array binding signal intensity: 268
[37]
  SPOT peptide array binding signal intensity: 26
[38]
  SPOT peptide array binding signal intensity: 56
[39]
  SPOT peptide array binding signal intensity: 1
[40]
  SPOT peptide array binding signal intensity: 120
[41]
  SPOT peptide array binding signal intensity: 16
[42]
  SPOT peptide array binding signal intensity: 12.5
[43]
  SPOT peptide array binding signal intensity: 1
[44]
  SPOT peptide array binding signal intensity: 13
